# From PubChem BioAssay (EPA / NIEHS)
# Calls of active or inactive are those of the source. The calls were made as follows: active = hit-call score of the fitted dose curve at least 0.9, where 1 is the maximum; inactive = score below 0.9.
# Read-out: Cytochrome P450 2C19 (Homo sapiens) (UniProt P33261)
# Assay: LTEA_HepaRG_CYP2C19: Life Technologies and Expression Analysis (LTEA) Assay for CYP2C19 using HepaRG (AID 2283482)
# Settings: mRNA level, 48 h; actives raise or lower the signal
# Description: LTEA_HepaRG is a cell based, multiplexed-readout assay that uses HepaRG, a human liver cell line, with measurements taken at 48 hours after chemical dosing on a 96-well plate.LTEA_HepaRG_CYP2C19 is one of 102 assay component(s) measured in the LTEA HepaRG cell culture assay. It is a marker of NR mediated metabolism.Data from the assay component LTEA_HepaRG_CYP2C19 was analyzed into 1 endpoint. This assay endpoint, LTEA_HepaRG_CYP2C19, was analyzed with bidirectional fitting relative to DMSO as the negative control and baseline of activity. Using a type of inducible reporter, measures of mRNA induction for gain or loss-of-signal activity can be used to understand regulation of transcription factor activity. To generalize the intended target to other relatable targets, this assay endpoint is annotated to the cyp intended target family, where the subfamily is xenobiotic metabolism.
# A total of 1060 chemcials from the ToxCast library were tested in eight-point concentration-response experiments. Cell culture and cytotoxicity assays were conducted at Thermo Fisher Scientific's Custom Services facility (Madison, WI). A single lot of human HepaRG cells (Thermo Fisher Scientific, Frederick, MD) was used for the cell culture experiments. 96-well format collagen type I coated plates of human HepaRG cells were prepared using established methods. Briefly, cryopreserved HepaRG cells were thawed, plated at a density of approximately 100,000 cells/well in HepaRG Thaw, Plate, and General Purpose media (HPRG770, Thermo Fisher Scientific), and incubated for 48 hours. 0.5% DMSO was selected as vehicle control to balance the requisite need of DMSO in HepaRG cultures to maintain differentiation (for example, baseline metabolism, proportions of hepatocytes vs. cholangiocytes), while enabling further hepatic receptor pathway activation (for example, PXR and CAR) in response to chemical exposure. 48 hours after plating, the culture medium was replaced with HepaRG Serum-Free Incudtion Media. Cells were exposed to each test chemical in duplicate and maintained in CO2 incubators for another 48 hours. Chemical plates were thawed to room temperature and 200x concentrations of treatment groups were prepared. 8-point conentration-reponse curves were made with the highest exposure at 100 uM, followed by half-log dilutions, all in 0.5% DMSO. Each test plate contained variouse controls, induction positive controls (1mM phenobarbital), cytotoxicity positive controls ([…] aflatoxin B1), vehicle controls (0.5% DMSO), and total lysis controls (0.5% DMSO). Cell morphology images were taken using an Essen IncuCyte FLR automated microscope, with six 96-well plates imaged in about 24 minutes. Images were captured and exported and JPEG files. Spent culture media was transfered to black-well plates for the LDH assay, and remaining media was sorted at -80 C for later use. Cells were treated with RLT buffer and frozen until shipped for gene expression analysis. Total RNA was isolated from the cell suspension in 75 uL of Buffer RLT (Qiagen, Germantown, MD 20874) by Quintiles/Expression Analysis (Durham, NC) using a custom isolation procedure. Total RNA from each plate well was transferred to a preamplification plate. Fluidigm's 96.96 Dynamic ArrayTM (Fluidigm, Amsterdam, the Netherlands) technology was used for gene expression analyses by quantitative reverse transcription polymerase chain reaction (qRT-PCR, performed by Quintiles/Expression Analysis, Durham, NC)89. Standard TaqManTM Assays (Applied Biosystems/ThermoFisher Scientific, Foster City, CA) were used to assess the expression of 93 genes selected based on their selectivity and sensitivity to important hepatic receptors known to be modulated by environmental chemicals; importance in human hepatocyte functionality; and hepatotoxicity. […]
# Cytochrome P450 2C19 (Homo sapiens), sequence (P33261 whole entry, looked up): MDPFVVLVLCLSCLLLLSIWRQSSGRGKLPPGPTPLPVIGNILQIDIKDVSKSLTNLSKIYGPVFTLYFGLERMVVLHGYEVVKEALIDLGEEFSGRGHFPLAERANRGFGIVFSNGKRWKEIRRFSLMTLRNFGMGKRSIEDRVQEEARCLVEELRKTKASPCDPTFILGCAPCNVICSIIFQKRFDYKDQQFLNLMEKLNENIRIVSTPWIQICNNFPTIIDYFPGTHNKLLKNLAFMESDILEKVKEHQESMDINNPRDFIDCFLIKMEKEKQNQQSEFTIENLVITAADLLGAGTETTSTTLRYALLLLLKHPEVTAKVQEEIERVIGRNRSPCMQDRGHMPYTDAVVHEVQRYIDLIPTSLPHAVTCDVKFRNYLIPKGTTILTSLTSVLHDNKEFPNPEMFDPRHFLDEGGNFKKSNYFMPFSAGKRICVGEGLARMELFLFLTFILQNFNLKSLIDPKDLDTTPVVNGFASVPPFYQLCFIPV
Structure (SMILES),outcome,AC50
COc1cc(OC)nc(Sc2cccc(Cl)c2C(=O)O)n1,inactive,–
CCOP(=O)(NC(C)C)Oc1ccc(SC)c(C)c1 (stereo not given),–,50 µM (active)
CCOP(=S)(OCC)Oc1ccc([N+](=O)[O-])cc1,–,9.2 µM (active)
O=C(O)c1cc(Oc2ccc(C(F)(F)F)cc2Cl)ccc1[N+](=O)[O-],inactive,–
CCCOCC(=Nc1ccc(Cl)cc1C(F)(F)F)n1ccnc1,–,32.5 µM (active)
CC(=NC#N)N(C)Cc1ccc(Cl)nc1,inactive,–
CCCOc1nn(C(=O)NS(=O)(=O)c2ccccc2C(=O)OC)c(=O)n1C,inactive,–
CSc1nnc(C(C)(C)C)c(=O)n1N,–,9.92 µM (active)
CCCCOC(=O)[C@@H](C)Oc1ccc(Oc2ccc(C#N)cc2F)cc1,inactive,–
O=c1ccc(=O)[nH][nH]1,inactive,–
Cc1ccn2nc(S(=O)(=O)Nc3c(F)cccc3F)nc2n1,inactive,–
CCOP(=S)(OCC)Oc1cc(C)nc(C(C)C)n1,–,16.1 µM (active)
CCc1cccc(C)c1N(C(=O)CCl)C(C)COC (stereo not given),–,16 µM (active)
Cc1nn(-c2cc(NS(C)(=O)=O)c(Cl)cc2Cl)c(=O)n1C(F)F,–,6.21 µM (active)
COP(=O)(OC)SCn1c(=O)oc2cc(Cl)cnc21,–,50 µM (active)
Nc1c(Cl)cc([N+](=O)[O-])cc1Cl,–,85 µM (active)
N#CSCSC#N,–,90.8 µM (active)
CCCSP(=O)(OCC)Oc1ccc(Br)cc1Cl (stereo not given),inactive,–
CCOP(=S)(OCC)OC(Cl)C(Cl)(Cl)Cl (stereo not given),inactive,–
CCOP(=S)(OCC)SCCSCC,–,22.2 µM (active)

Structure (SMILES),outcome,AC50
COP(=O)(NC(C)=O)SC (stereo not given),inactive,–
S=C1NCCN1,inactive,–
CNc1cnn(-c2cccc(C(F)(F)F)c2)c(=O)c1Cl,–,21.6 µM (active)
CON=C(C(=O)OC)c1ccccc1CON=C(C)c1cccc(C(F)(F)F)c1,inactive,–
CN1COCN(Cc2cnc(Cl)s2)C1=N[N+](=O)[O-],inactive,–
CSC1=N[C@@](C)(c2ccccc2)C(=O)N1Nc1ccccc1,–,38.1 µM (active)
COP(=O)(OC)OC(Br)C(Cl)(Cl)Br (stereo not given),inactive,–
O=[N+]([O-])c1cc(C(F)(F)F)c(Cl)c([N+](=O)[O-])c1Nc1ncc(C(F)(F)F)cc1Cl,–,26 µM (active)
C[Si](Cn1cncn1)(c1ccc(F)cc1)c1ccc(F)cc1,–,80.1 µM (active)
CC(C1CC1)C(O)(Cn1cncn1)c1ccc(Cl)cc1 (stereo not given),–,12.8 µM (active)
CN(C)C(=O)Nc1cccc(C(F)(F)F)c1,–,16 µM (active)
CCOP(=O)(OCC)Oc1cc(C)nc(C(C)C)n1,inactive,–
CN(C)[C@@H]1C(=O)C(C(N)=O)=C(O)[C@@]2(O)C(=O)C3=C(O)c4c(O)cccc4[C@@](C)(O)[C@H]3[C@H](O)[C@@H]12,inactive,–
C=C(C)[C@H]1Cc2c(ccc3c2O[C@@H]2COc4cc(OC)c(OC)cc4[C@@H]2C3=O)O1,–,2.75 µM (active)
CCc1cnc(C2=NC(C)(C(C)C)C(=O)N2)c(C(=O)O)c1 (stereo not given),inactive,–
COc1cccc(C(=O)NN(C(=O)c2cc(C)cc(C)c2)C(C)(C)C)c1C,–,1.49 µM (active)
C#CCC1=C(C)C(OC(=O)C2C(C=C(C)C)C2(C)C)CC1=O (stereo not given),inactive,–
CCCCSP(=O)(SCCCC)SCCCC,–,12.8 µM (active)
COc1ccc(C(=CC(=O)N2CCOCC2)c2ccc(Cl)cc2)cc1OC,–,10.4 µM (active)
CNC(=O)Oc1cccc2c1OC(C)(C)O2,inactive,–
